Source: PubChem BioAssay (NCI)
Compounds without any hit were thinned out: in the full panel of roughly 83,000, 20% have a hit.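 The test compound was applied at a single concentration to cells in 96-well plates for 48 hours, and percent growth was recorded.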 Values without a mark were called inactive. Activity calls are given as the source filed them. The calls were made as follows: active = growth percent below 10; inactive = the rest.

Each compound was assayed on BT-549 breast (assay: NCI-60 one-dose screen, 48 h (100 = growth as untreated, 0 = no growth, -100 = all killed)). Conditions: 10 µM unless noted.

Structure (SMILES)	growth
CCCCCN1C=C/C(=C\C(=O)N(C)c2ccc(Oc3ccccc3)cc2)c2ccccc21	91.4%
CNC(=O)c1cncc(Cn2nc(C)c(NC(=O)c3ccc(COc4ccc(C(F)(F)F)cc4C)cc3)c2C)c1	32.4%
Nc1c(C(=O)Nc2ccnc3ccccc23)sc2nc3c(cc12)CN(Cc1ccccc1)CC3	30.8%
CC1=C(C(=O)/C=C/c2ccc(N(C)C)cc2)C(c2ccccc2)NC(=S)N1 (stereo not drawn)	118%
Nc1nc(Nc2ccccc2SSc2ccccc2Nc2nc(N)nc(-c3cccs3)n2)nc(-c2ccsc2)n1	86%
COc1cc2c(cc1OC)C(=O)/C(=C/c1cc(C)c(O)c(C)c1)S2	36.9%
COc1cc2c(=O)n(CCCN(C)C)c3c4cc5c(cc4ccc3c2cc1OC)OCO5	47.8%
CCN(CC)CC[n+]1cc2cc(OC)c(OC)cc2c2ccc3cc4c(cc3c21)OCO4	-4.72% (active)
O=C(Nc1ccc(NC(=O)c2cc(=O)[nH]c3ccccc23)cc1)Nc1cccc(Cl)c1	79%
COc1ccc(/C=C2\Oc3cc(OCCCN4CCCCC4)ccc3C2=O)cc1OC	83.9%
Cc1nc(N)nc(N[C@@H](C)c2nc3cccc(NCc4ccc(C(=O)NO)cc4)c3c(=O)n2-c2ccccc2)n1	99%
Cc1ccc(/C=N/NC(=O)CSc2nc3ccccc3c(=O)n2Cc2ccc(S(N)(=O)=O)cc2)cc1	103%
COc1cc(/C(C)=C(\c2ccc(Cl)cc2)c2ccc(OCCN3CCCC3)cc2)ccc1F	79.1%
COc1cc2nc(-c3ccc(Cl)cc3)cc(OCCCN3CCOCC3)c2cc1OC	44.9%
COc1ccc(NC(N)=NCCCOc2ccc(F)cc2)cc1	67.3%
COC(=O)CNC(=O)[C@]12CCC(C)(C)C[C@H]1C1=CC[C@@H]3[C@@]4(C)Cc5c([nH]c6ccccc56)C(C)(C)[C@@H]4CC[C@@]3(C)[C@]1(C)CC2	102%
C[C@H]1[C@H](C)CC[C@]2(C(=O)Nc3ccc4ncccc4c3)CC[C@]3(C)C(=CC[C@@H]4[C@@]5(C)CCCNC(C)(C)[C@@H]5CC[C@]43C)[C@H]12	92%

Structure (SMILES)	growth
COc1cc(NC(C)CCCNC(=O)CCC(=O)NCCCNCCCCCCCCCCNCCCNC(=O)CCC(=O)NCCCC(C)Nc2cc(OC)cc3cccnc23)c2ncccc2c1 (stereo not drawn)	95.5% [8 µM]
CCCCCN1C=C/C(=C\C(=O)n2ccc3ccccc32)c2ccccc21	96.9%
Cc1cc2nc3c4ccc(Br)cc4n(CCN(C)C)c3nc2cc1C	57.5%
CC1(C)CC(=O)C2=C(C1)N(c1ccc(F)cc1F)C(N)=C(C#N)C2c1cc(Br)ccc1F (stereo not drawn)	106%
C[C@H]1[C@H](C)CC[C@]2(C(=O)NCC#CCN3CCN(C)CC3)CC[C@]3(C)C(=CC[C@@H]4[C@@]5(C)Cc6c([nH]c7ccccc67)C(C)(C)[C@@H]5CC[C@]43C)[C@H]12	99.6%
COc1cc2nc(-c3ccc(C(F)(F)F)cc3)cc(OCCCN3CCOCC3)c2cc1OC	30.5%
O=C1c2c(c3c4cccc(F)c4[nH]c3c3ccc4ccccc4c23)C(=O)N1O	52.7%
O=C1OC(Cc2ccccc2)C1c1ccccc1 (stereo not drawn)	95.1%
COc1cccc(/C=N/NC(=O)c2cnn3c2NC(c2ccccc2)C3)c1Oc1ccccc1 (stereo not drawn)	65.7%
COc1ccc(NC(=O)c2cc(NCc3cc(O)ccc3O)ccc2O)cc1	71.8%
COc1cc2nc(-c3ccc(Cl)cc3)cc(OCCCN3CCCC3)c2cc1OC	37.3%
COc1ccc(C/C(=C(\C)c2ccc(OCCN3CCCC3)cc2)c2ccc(OCCN3CCCC3)cc2)cc1	85%
COc1cc(NC(C)CCCNC(=O)CCC(=O)NCCCNCCCCCCCCNCCCNC(=O)CCC(=O)NCCCC(C)Nc2cc(OC)cc3cccnc23)c2ncccc2c1 (stereo not drawn)	95.2%
COc1ccc(Cc2cnc(NC(=O)c3ccc4c(c3)OCCO4)s2)cc1	43.6%
CC(=O)N1c2ccccc2NC2=C(C(=O)NC2(C)C)C1c1ccco1 (stereo not drawn)	86%
O=S(=O)(NCCNc1nccc(-c2c(-c3cccc(F)c3)nc3sccn23)n1)c1ccc(Cl)cc1	71.3%
